Test results taken from PubChem BioAssay (Tox21).
Several values for one entry are separate records, joined by “and”; a condition that tells them apart may be missing. Equal entries are not always repeated. Records with an inconclusive call do not appear. A call without a number means that no potency is given here. Some structures have more than one record in an assay (separate samples or runs), and their calls can disagree. Activity calls are given as the source filed them. Unless noted, calls follow the shape of the full dose curve.

Key:
[1] = Nuclear factor erythroid 2-related factor 2/antioxidant responsive element (Nrf2/ARE) small molecule agonists: qHTS cell viability counter screen in human keratinocytes (AID 1919968; active = well fitted curve in the direction sought with a large enough effect in the repeat runs; an effect the other way counts as inactive or inconclusive; also: nearly all actives have a fitted effect of over 55% in size)
In short: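 Fluorescence read-out from CellTiter-Fluor after 1 h at 37 C. Wells held HaCaT-derived ARE-luciferase reporter cells (1,500/well) treated 23 h with DMSO-dissolved compounds. Run in the same wells as the luciferase agonist read.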

[2] = target: Gonadotropin-releasing hormone receptor (Homo sapiens) (UniProt P30968); assay: Human gonadotropin-releasing hormone receptor (GnRHR) small molecule agonists, calcium flux assay in GnRHR-HEK293 cells (AID 1920063); also: nearly all actives have a fitted effect of over 35% in size
In short: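 Calcium-dye fluorescence, Ex/Em=480/540, recorded every 1 sec over 3 min after compound addition to GnRHR-HEK293 cells. Cells had been seeded 18 hours earlier and dye-loaded for 1 hour at 37 C. Fifteen concentrations, triplicates.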

[3] = target: KiSS-1 receptor (Homo sapiens) (UniProt Q969F8); assay: Human kisspeptin (KISS1R) small molecule agonists, calcium flux assay in KISS1R-HEK293 cells (AID 1920064; active = well fitted curve in the direction sought with a large enough effect in the repeat runs; an effect the other way counts as inactive or inconclusive)
In short: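 Calcium flux read-out: kinetic fluorescence at Ex/Em=480/540, 1 s intervals over 3 min, after pin-tool compound addition to dye-loaded KISS1R-HEK293 cells. Fifteen concentrations, triplicates.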

[4] = G protein-coupled receptor (GPCR) small molecule agonists, calcium flux assay: HEK293 wild type cell line counter screen (AID 1920065)
In short: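 Agonist mode; 18 h seeding at 37 C, 1 h dye load at 37 C; compounds pinned from DMSO, ATP as positive control; kinetic fluorescence 480/540 nm, 3 min, 1 s reads; 15 concentrations, triplicate.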

[5] = p53 small molecule agonists, cell-based qHTS assay with human liver microsomes: qHTS cell viability counter screen (AID 1963579); also: nearly all actives have a fitted effect of over 45% in size
In short: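 Luminescent CellTiter-Glo read-out, 30 min at room temperature, gauged cytotoxicity in p53RE-bla cells exposed 16 h at 37 C to DMSO-dissolved compounds with metabolic activation by human liver microsomes and NADPH, each 0.5 mg/mL final.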

[6] = p53 small molecule agonists, cell-based qHTS assay with rat liver microsomes: qHTS cell viability counter screen (AID 1963580); also: nearly all actives have a fitted effect of over 45% in size
In short: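 After the beta-lactamase ratio was read, CellTiter-Glo was added to the same wells and luminescence measured at 30 min; cells had been treated 16 h at 37 C with compounds, rat liver microsomes and NADPH (0.5 mg/mL final each).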

[7] = p53 small molecule agonists, cell-based qHTS assay: qHTS cell viability counter screen (AID 1963581); also: nearly all actives have a fitted effect of over 45% in size
In short: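 Cytotoxicity read-out: ATP-based luminescence (CellTiter-Glo, 30 min RT) measured in the same wells as the p53 reporter assay, HCT-116 p53RE-bla cells, 16 h compound exposure at 37 C.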

[8] = target: 5-hydroxytryptamine receptor 2A (Homo sapiens) (UniProt P28223); assay: 5-hydroxytryptamine receptor 2A (HTR2A) small molecule antagonists, cell-based qHTS assay (AID 1963586); also: nearly all actives have a fitted effect of over 45% in size; also: potency is read from the fitted curve at half-maximal effect
In short: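 CHO cells stably expressing human HTR2A were plated for 18 h at 37 C, then loaded with calcium dye for 1 h. Compounds were preincubated 5 min at room temperature before DOI (4 nM solution) was added. Kinetic fluorescence was read for 3 min.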

[9] = target: Muscarinic acetylcholine receptor M1 (Homo sapiens) (UniProt P11229); assay: Cholinergic receptor muscarinic 1 (CHRM1) small molecule agonists, cell-based qHTS assay (AID 1963589); also: nearly all actives have a fitted effect of over 35% in size
In short: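 Calcium flux read-out: kinetic fluorescence at 1 sec intervals after pin-tool compound addition to dye-loaded CHRM1-CHO cells (human M1). Agonist mode; 15 concentrations tested in triplicate independent runs.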

[10] = cAMP Responsive Elements (CRE) small molecule agonists, cell-based qHTS assay (AID 1963590)
In short: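 Beta-lactamase reporter readout: LiveBLAzer B/G FRET substrate, 2 h at room temperature, added after 3 h compound treatment of CRE-bla HEK 293T cells at 37 C/5% CO2.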

[11] = cAMP Responsive Elements (CRE) small molecule antagonists, cell-based qHTS assay (AID 1963591; active = well fitted inhibition curve with a large enough effect in the signal ratio in the repeat runs, not every such curve was filed as active; the % refers to the signal ratio)
In short: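 HEK293T CRE-bla; 18 h preincubation; compound pin-transfer; NKH477 0.25 uM final, 3 h, 37 C; LiveBLAzer FRET substrate 2 h RT.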

[12] = target: Beta-2 adrenergic receptor (Homo sapiens) (UniProt P07550); assay: Adrenergic beta2 receptor (ADRB2) small molecule antagonists, cell-based qHTS assay (AID 1963592); also: nearly all actives have a fitted effect of over 50% in size; also: potency is read from the fitted curve at half-maximal effect
In short: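 Assay format: CHO-ADRB2 cells, 18-20hr seeding at 37C/5% CO2, then compound plus 1nM isoproterenol agonist mix for 0.5hr RT. Homogeneous time-resolved fluorescence cAMP detection after 1hr, expressed as 665/615 nm ratio.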

[13] = target: D(2) dopamine receptor (Homo sapiens) (UniProt P14416); assay: Dopamine D2 receptor (DRD2) small molecule agonists, cell-based qHTS assay (AID 1963594); also: nearly all actives have a fitted effect of over 35% in size
In short: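 HEK293 cells stably expressing human DRD2, pre-treated with PDE inhibitor Ro20-1724 (0.1 mM final) and compound 10 min at room temperature, then stimulated with NKH477 (200nM […]) for 30 min. cAMP read by HTRF (665/620 nm).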

[14] = target: D(2) dopamine receptor (Homo sapiens) (UniProt P14416); assay: Dopamine D2 receptor (DRD2) small molecule antagonists, cell-based qHTS assay (AID 1963595; active = well fitted inhibition curve with a large enough effect in the signal ratio in the repeat runs, with a control signal flat; the % refers to the signal ratio; also: potency is read from the fitted curve at half-maximal effect)
In short: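 Antagonism was scored as restored cAMP in HEK293-DRD2 cells. These cells were stimulated with 200 nM NKH477 and 12 nM quinpirole for 30 min at room temperature, in the presence of 0.1 mM Ro20-1724.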

[15] = target: 5-hydroxytryptamine receptor 2A (Homo sapiens) (UniProt P28223); assay: 5-hydroxytryptamine receptor 2A (HTR2A) small molecule agonists, cell-based qHTS assay (AID 1963587); also: nearly all actives have a fitted effect of over 30% in size
In short: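 CHO cells stably expressing human HTR2A, plated 18 h, loaded with calcium dye 1 h at 37 C. Agonist mode: compounds added and intracellular calcium fluorescence recorded kinetically for 2 min at 1 sec intervals.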

[16] = target: Muscarinic acetylcholine receptor M1 (Homo sapiens) (UniProt P11229); assay: Cholinergic receptor muscarinic 1 (CHRM1) small molecule antagonists, cell-based qHTS assay (AID 1963588); also: nearly all actives have a fitted effect of over 40% in size; also: potency is read from the fitted curve at half-maximal effect
In short: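 Compounds were tested at 15 concentrations in three independent runs. Dye-loaded CHRM1-CHO cells were exposed 5 min at room temperature before stimulation by acetylcholine added at 50nM. Intracellular calcium was read kinetically on FDSS for 3 min.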

[17] = target: Beta-2 adrenergic receptor (Homo sapiens) (UniProt P07550); assay: Adrenergic beta2 receptor (ADRB2) small molecule agonists, cell-based qHTS assay (AID 1963593);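 also: CHO cells stably overexpressing human ADRB2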
In short: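 CHO cells stably over-expressing ADRB2 were plated overnight at 37C, then dosed with compounds plus a stimulation mix containing 100uM IBMX and 25uM Ro-20-1724 for 0.5hr at room temperature. cAMP was measured by HTRF competition, 1hr.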

Chain of 5-hydroxytryptamine receptor 2A (Homo sapiens) (P28223 whole entry, looked up): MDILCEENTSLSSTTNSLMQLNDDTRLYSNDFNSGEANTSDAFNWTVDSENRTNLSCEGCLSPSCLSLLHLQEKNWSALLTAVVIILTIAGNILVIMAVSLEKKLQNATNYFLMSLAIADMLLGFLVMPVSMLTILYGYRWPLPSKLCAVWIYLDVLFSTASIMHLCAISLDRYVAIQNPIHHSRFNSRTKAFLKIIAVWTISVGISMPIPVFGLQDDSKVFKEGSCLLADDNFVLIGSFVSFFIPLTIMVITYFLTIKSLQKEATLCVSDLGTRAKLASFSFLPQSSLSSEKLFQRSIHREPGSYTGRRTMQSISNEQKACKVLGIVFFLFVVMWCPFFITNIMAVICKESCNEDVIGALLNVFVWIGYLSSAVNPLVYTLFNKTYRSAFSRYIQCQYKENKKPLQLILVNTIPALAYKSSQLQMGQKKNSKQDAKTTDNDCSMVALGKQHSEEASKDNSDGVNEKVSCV
Chain of D(2) dopamine receptor (Homo sapiens) (P14416 whole entry, looked up): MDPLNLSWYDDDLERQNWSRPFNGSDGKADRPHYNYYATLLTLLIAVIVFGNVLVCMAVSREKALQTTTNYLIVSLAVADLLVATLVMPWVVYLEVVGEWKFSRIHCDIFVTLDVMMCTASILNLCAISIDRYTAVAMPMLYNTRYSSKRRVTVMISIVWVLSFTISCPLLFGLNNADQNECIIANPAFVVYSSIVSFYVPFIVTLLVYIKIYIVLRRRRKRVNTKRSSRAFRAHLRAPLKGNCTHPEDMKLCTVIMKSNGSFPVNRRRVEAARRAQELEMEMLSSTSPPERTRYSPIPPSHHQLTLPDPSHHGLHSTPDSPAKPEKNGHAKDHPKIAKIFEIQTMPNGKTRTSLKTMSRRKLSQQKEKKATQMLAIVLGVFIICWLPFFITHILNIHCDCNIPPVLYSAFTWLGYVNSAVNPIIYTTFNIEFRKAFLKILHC
Chain of Gonadotropin-releasing hormone receptor (Homo sapiens) (P30968 whole entry, looked up): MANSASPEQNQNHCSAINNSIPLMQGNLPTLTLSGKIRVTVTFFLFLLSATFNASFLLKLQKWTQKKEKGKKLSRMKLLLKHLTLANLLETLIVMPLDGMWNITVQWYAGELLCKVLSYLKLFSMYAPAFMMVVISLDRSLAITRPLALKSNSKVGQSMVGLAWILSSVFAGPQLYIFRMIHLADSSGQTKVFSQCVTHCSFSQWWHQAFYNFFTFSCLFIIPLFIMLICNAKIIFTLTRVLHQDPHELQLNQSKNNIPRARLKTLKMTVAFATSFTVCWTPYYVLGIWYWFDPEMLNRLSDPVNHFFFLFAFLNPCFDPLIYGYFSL
Chain of Beta-2 adrenergic receptor (Homo sapiens) (P07550 whole entry, looked up): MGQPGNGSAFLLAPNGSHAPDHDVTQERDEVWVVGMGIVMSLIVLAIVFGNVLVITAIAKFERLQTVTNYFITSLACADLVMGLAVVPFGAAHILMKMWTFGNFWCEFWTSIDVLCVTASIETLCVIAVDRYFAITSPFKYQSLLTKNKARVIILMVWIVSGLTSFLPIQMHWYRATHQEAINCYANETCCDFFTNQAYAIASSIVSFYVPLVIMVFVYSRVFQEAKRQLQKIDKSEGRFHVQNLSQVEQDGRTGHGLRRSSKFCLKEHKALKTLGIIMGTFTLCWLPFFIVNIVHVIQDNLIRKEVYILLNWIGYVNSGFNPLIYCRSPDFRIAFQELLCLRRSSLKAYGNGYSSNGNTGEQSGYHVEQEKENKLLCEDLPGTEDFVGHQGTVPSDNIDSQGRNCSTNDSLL
Chain of KiSS-1 receptor (Homo sapiens) (Q969F8 whole entry, looked up): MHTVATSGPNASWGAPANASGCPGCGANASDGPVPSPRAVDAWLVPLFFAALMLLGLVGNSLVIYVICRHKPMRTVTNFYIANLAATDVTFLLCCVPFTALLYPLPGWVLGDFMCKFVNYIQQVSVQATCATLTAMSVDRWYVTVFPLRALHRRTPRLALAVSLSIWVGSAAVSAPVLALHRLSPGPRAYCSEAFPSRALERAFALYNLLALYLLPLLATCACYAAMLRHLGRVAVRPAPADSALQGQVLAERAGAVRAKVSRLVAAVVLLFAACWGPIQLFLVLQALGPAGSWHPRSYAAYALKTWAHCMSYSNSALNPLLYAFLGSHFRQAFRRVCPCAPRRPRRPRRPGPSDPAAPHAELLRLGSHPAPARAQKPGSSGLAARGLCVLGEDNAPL
Chain of Muscarinic acetylcholine receptor M1 (Homo sapiens) (P11229 whole entry, looked up): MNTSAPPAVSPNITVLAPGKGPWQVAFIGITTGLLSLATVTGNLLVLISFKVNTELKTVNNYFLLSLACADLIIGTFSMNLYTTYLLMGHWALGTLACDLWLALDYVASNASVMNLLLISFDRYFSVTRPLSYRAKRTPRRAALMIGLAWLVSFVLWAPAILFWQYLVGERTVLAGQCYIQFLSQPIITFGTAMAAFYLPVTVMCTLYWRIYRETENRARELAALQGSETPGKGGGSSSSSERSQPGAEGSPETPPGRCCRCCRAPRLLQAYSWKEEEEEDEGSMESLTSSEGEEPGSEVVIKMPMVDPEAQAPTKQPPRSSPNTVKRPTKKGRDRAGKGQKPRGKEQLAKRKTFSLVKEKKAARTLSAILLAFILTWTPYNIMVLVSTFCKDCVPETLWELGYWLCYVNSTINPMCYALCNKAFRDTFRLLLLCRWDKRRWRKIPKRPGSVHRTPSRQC

Row | Structure (SMILES) | Potency [1] | Potency [2] | Potency [3] | Potency [4] | Potency [5] | Potency [6] | Potency [7] | Potency [8] | Potency [9] | Potency [10] | Potency [11] | Potency [12] | Potency [13] | Potency [14] | Potency [15] | Potency [16] | Potency [17]
1 | NNC(=O)OCc1ccccc1 | inactive | inactive | inactive | inactive | inactive | inactive | inactive | inactive | inactive | inactive | inactive | inactive | inactive | inactive | – | – | –
2 | COc1cccc(CCc2ccccc2OCC(CN(C)C)OC(=O)CCC(=O)O)c1 (stereo not given) | inactive | inactive | inactive | inactive | inactive | inactive | inactive | 7.29 µM (active) | inactive | inactive | inactive | 4.73 µM (active) | – | inactive | inactive | inactive | –
3 | CC(C)(C)c1ccc(OCC2CO2)cc1 (stereo not given) | inactive | inactive | inactive | inactive | inactive | – | inactive | inactive | inactive | – | inactive | inactive | – | inactive | inactive | inactive | inactive
4 | CCOc1ccccc1OCCN[C@H](C)Cc1ccc(OC)c(S(N)(=O)=O)c1 | inactive | inactive | inactive | inactive | inactive | – | inactive | inactive | inactive | inactive | inactive | 8.41 µM (active) | – | 1.19 µM (active) | inactive | inactive | –
5 | CC(C)CCCCCCOC(=O)C1CCCCC1C(=O)OCCCCCCC(C)C (stereo not given) | inactive | inactive | inactive | inactive | inactive | inactive | inactive | inactive | inactive | inactive | inactive | inactive | – | inactive | inactive | inactive | –
6 | OC[C@H]1O[C@@H](n2cnc3c(=S)nc[nH]c32)[C@H](O)[C@@H]1O | inactive | inactive | inactive | inactive | inactive | – | – | – | inactive | inactive | inactive | inactive | inactive | inactive | inactive | – | –
7 | COc1ccc(CCN(C)CCCN2CCc3cc(OC)c(OC)cc3CC2=O)cc1OC | inactive | inactive | inactive | inactive | inactive | inactive | inactive | inactive | inactive | inactive | inactive | inactive | inactive | inactive | inactive | inactive | –
8 | O=C(c1ccccc1)c1ccc(O)cc1O | inactive | inactive | inactive | inactive | inactive | – | inactive | 38.2 µM (active) and 33.4 µM (active) | inactive | – | inactive | inactive | inactive | inactive | inactive | 19.2 µM (active) and inactive | inactive
